Holding throughout (test): DAPPL (digital affinity profiling via proximity ligation, sequencing); 10 mM Tris-HCl pH 7.5, 50 mM NaCl, 1 mM DTT, 4% glycerol, room temperature, 30 min; GST-TFs on glutathione beads, 16-mer random dsDNA library, 0.1% formaldehyde crosslink after washing; high values mean tight binding
One assay concerns the target T1, FEV (Homo sapiens, UniProt Q99581 1-238).
T1 sequence: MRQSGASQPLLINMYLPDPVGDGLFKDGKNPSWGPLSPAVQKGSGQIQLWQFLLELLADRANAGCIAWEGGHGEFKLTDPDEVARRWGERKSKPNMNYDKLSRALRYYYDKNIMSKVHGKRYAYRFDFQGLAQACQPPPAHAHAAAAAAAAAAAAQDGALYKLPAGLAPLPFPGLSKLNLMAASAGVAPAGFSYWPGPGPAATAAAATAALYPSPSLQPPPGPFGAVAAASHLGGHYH
Conditions: protein: recombinant; tags: N-terminal GST; dsDNA, one strand shown. The essentials: (§1)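 A tag-only sample was pooled with DNA-barcoded human transcription factors that had been expressed in yeast as GST fusions and captured on glutathione beads. The pools were incubated for 30 min at room temperature with 200 nmole of a random double-stranded 16-mer DNA library in Tris/NaCl/DTT/glycerol buffer, then washed, crosslinked with 0.1% formaldehyde, proximity-ligated (BsaI/T4 ligase, 1 h, 37 °C), PCR-amplified and sequenced on an Illumina NextSeq500. Binding signal is each hexamer's read frequency for a factor divided by its frequency for the tag-only sample.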

A further assay addresses ETV5 (Homo sapiens, UniProt P41161 1-510). Conditions: protein: recombinant; tags: N-terminal GST; dsDNA, one strand shown. Put shortly: as §1
For the next assay, the target named is HSF1 (Homo sapiens, UniProt Q00613 1-529). The settings on record: protein: recombinant; tags: N-terminal GST; chain copies: 3; dsDNA, one strand shown. Put shortly: as §1
HSF1, sequence (Q00613 whole entry): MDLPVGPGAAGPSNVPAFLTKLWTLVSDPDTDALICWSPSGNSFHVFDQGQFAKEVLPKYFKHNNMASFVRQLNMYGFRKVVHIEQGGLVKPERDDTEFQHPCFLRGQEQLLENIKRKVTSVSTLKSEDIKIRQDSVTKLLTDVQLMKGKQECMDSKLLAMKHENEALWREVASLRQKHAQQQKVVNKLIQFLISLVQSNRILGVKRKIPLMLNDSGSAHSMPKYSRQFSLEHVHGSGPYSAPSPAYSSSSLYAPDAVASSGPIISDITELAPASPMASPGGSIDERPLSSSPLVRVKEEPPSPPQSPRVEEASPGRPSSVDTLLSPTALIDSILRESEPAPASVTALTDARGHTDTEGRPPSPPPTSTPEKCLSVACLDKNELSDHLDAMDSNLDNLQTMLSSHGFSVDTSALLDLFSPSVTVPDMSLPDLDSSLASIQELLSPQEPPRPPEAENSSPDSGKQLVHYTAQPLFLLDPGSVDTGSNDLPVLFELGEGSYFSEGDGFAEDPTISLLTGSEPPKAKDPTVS
A further assay addresses T2, SPIC (Homo sapiens, UniProt Q8N5J4 1-248).
T2 sequence: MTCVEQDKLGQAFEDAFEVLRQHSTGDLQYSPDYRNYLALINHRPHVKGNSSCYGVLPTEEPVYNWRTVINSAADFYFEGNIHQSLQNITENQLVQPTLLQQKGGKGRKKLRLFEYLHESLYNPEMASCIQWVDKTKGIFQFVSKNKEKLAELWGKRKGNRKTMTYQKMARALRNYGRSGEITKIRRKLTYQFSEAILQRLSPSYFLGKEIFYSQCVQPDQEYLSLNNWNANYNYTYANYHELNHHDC
The settings on record: protein: recombinant; tags: N-terminal GST; dsDNA, one strand shown. Put shortly: as §1

In another assay the target is ELF4 (Homo sapiens, UniProt Q99607 1-663). Conditions: protein: recombinant; tags: N-terminal GST; dsDNA, one strand shown. Put shortly:
as §1

The next assay has as its target T3, ELK4 (Homo sapiens, UniProt P28324-2 1-405).
T3 sequence: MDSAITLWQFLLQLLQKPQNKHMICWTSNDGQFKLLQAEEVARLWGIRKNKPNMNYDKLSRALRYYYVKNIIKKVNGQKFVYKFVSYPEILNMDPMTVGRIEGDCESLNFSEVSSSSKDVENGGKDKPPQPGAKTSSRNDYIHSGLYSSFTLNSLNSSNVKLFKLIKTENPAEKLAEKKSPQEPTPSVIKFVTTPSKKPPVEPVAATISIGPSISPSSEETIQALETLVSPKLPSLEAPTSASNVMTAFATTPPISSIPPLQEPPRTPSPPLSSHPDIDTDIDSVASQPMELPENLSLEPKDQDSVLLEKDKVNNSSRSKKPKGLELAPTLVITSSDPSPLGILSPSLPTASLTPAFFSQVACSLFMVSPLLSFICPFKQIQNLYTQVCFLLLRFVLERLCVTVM
Conditions: protein: recombinant; tags: N-terminal GST; dsDNA, one strand shown. The essentials:
as §1

The target in the next assay is T4, ETV2 (Homo sapiens, UniProt O00321 1-342).
T4 sequence: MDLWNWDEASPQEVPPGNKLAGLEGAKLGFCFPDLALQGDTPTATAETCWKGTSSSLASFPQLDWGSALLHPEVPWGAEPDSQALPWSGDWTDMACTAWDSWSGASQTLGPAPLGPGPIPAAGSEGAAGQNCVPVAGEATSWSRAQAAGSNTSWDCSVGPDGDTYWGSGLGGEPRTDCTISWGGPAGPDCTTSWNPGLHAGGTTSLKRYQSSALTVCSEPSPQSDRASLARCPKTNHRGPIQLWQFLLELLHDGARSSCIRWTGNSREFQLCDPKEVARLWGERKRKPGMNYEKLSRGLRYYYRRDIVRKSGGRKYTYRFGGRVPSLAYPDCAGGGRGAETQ
Conditions: protein: recombinant; tags: N-terminal GST; dsDNA, one strand shown. The essentials:
as §1

The target of the next assay is T5, ELF3 (Homo sapiens, UniProt P78545 1-371).
T5 sequence: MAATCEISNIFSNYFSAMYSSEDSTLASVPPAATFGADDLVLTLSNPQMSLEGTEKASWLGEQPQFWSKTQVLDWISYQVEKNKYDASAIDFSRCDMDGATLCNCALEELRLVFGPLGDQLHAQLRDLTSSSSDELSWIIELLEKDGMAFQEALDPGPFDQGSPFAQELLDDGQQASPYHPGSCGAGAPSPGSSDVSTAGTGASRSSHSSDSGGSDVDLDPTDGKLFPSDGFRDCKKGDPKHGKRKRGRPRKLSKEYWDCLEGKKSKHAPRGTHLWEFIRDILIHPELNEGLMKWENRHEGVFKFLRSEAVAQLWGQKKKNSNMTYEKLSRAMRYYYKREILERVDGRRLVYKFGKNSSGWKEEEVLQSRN
Conditions: protein: recombinant; tags: N-terminal GST; dsDNA, one strand shown. Put shortly:
as §1

In a further assay the target is CRX (Homo sapiens, UniProt O43186 1-299). Conditions: protein: recombinant; tags: N-terminal GST; dsDNA, one strand shown. Put shortly: as §1
CRX, sequence (O43186 whole entry): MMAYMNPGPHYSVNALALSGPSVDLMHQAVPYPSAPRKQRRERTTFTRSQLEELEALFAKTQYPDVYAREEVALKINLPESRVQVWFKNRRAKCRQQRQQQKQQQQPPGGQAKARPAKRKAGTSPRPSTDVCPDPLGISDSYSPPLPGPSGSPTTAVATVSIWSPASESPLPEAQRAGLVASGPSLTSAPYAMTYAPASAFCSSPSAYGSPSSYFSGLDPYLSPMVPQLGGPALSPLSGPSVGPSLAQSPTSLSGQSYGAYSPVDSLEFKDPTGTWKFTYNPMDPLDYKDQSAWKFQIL
The target of a further assay is ETV1 (Homo sapiens, UniProt P50549 1-477). Conditions: protein: recombinant; tags: N-terminal GST; dsDNA, one strand shown. Put shortly:
as §1

The target in another assay is T6, ERF (Homo sapiens, UniProt P50548 1-548).
T6 sequence: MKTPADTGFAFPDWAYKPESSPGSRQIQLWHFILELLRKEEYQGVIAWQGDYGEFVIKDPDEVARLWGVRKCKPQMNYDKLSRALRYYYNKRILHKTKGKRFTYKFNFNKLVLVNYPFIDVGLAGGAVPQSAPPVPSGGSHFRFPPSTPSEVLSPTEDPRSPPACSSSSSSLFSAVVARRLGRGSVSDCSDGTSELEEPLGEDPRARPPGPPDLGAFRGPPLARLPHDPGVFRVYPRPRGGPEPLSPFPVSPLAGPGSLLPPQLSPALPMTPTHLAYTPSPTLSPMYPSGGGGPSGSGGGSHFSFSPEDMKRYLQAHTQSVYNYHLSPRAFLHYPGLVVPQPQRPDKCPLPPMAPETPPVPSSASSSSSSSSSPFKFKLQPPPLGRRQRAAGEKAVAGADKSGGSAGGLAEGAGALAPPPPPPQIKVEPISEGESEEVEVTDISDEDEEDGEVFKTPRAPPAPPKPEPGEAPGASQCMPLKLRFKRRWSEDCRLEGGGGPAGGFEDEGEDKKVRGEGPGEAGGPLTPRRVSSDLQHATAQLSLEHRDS
The settings on record: protein: recombinant; tags: N-terminal GST; dsDNA, one strand shown. The essentials: as §1

In a further assay the target is T7, ETV3L (Homo sapiens, UniProt Q6ZN32 1-361).
T7 sequence: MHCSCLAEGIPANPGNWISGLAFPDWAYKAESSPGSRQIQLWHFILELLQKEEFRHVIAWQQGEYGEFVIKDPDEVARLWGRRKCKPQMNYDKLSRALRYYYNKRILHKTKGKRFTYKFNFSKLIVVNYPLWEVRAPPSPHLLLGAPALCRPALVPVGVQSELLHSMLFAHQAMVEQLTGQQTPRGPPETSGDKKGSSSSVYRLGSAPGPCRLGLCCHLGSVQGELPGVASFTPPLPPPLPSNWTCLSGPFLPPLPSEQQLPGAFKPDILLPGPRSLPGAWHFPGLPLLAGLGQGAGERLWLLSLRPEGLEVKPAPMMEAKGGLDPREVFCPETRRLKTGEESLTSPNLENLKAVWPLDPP
The settings on record: protein: recombinant; tags: N-terminal GST; dsDNA, one strand shown. The essentials:
as §1

A further assay concerns the target T8, ETS2 (Homo sapiens, UniProt P15036 1-469).
T8 sequence: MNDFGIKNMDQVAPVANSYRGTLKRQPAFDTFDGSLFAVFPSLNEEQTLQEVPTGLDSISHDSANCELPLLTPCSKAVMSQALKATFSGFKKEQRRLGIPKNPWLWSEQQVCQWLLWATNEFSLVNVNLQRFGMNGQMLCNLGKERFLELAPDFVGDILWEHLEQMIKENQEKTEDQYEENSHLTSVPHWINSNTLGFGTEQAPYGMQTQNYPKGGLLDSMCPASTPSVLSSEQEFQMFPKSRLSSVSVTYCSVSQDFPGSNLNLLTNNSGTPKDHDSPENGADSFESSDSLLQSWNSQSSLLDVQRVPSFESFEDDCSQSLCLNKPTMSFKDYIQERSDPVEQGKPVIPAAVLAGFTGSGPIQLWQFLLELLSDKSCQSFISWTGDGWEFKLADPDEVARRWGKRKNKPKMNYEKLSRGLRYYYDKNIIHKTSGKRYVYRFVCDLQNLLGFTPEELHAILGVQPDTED
Conditions: protein: recombinant; tags: N-terminal GST; dsDNA, one strand shown. The essentials:
as §1

Another assay addresses T9, SPDEF (Homo sapiens, UniProt O95238 1-335).
T9 sequence: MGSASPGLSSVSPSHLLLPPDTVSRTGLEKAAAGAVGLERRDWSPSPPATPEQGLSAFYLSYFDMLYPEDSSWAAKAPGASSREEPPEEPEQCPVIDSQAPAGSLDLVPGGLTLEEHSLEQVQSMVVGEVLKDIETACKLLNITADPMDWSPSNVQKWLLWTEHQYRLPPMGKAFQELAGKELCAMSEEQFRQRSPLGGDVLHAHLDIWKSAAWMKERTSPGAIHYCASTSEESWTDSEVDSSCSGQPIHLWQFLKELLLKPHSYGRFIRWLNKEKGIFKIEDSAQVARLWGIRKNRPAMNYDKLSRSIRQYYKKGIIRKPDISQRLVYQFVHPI
Conditions: protein: recombinant; tags: N-terminal GST; dsDNA, one strand shown. The essentials: as §1

A further assay concerns the target T10, ETV7 (Homo sapiens, UniProt Q9Y603 1-341).
T10 sequence: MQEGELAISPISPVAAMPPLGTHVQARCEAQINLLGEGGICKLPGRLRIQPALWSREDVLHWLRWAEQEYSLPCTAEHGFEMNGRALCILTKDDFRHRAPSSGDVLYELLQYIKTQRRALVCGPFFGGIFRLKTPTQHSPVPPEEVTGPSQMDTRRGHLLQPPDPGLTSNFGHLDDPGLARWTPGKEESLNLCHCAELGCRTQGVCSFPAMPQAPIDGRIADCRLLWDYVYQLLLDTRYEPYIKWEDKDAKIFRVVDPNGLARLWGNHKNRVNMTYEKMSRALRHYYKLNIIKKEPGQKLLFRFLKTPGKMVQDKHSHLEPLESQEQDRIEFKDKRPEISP
Conditions: protein: recombinant; tags: N-terminal GST; dsDNA, one strand shown. Put shortly:
as §1

In the next assay the target is T11, ELF5 (Homo sapiens, UniProt Q9UKW6-2 1-255).
T11 sequence: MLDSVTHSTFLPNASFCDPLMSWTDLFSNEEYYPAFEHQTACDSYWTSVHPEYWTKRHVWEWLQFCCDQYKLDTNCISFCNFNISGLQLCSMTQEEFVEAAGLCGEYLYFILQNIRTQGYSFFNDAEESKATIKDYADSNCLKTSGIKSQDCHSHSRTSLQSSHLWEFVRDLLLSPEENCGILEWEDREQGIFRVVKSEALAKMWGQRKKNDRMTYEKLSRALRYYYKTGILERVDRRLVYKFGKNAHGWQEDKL
The settings on record: protein: recombinant; tags: N-terminal GST; dsDNA, one strand shown. The essentials: as §1

The target in the next assay is T12, ETV3 (Homo sapiens, UniProt P41162-2 1-143).
T12 sequence: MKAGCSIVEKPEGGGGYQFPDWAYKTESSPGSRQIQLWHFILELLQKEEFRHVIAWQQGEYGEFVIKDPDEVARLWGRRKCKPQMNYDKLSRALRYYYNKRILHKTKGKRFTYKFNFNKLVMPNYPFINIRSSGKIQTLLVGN
The settings on record: protein: recombinant; tags: N-terminal GST; dsDNA, one strand shown. The essentials: as §1

A further assay deals with ETV6 (Homo sapiens, UniProt P41212 1-452). The settings on record: protein: recombinant; tags: N-terminal GST; dsDNA, one strand shown. Put shortly:
as §1

ELF4, sequence (Q99607 whole entry): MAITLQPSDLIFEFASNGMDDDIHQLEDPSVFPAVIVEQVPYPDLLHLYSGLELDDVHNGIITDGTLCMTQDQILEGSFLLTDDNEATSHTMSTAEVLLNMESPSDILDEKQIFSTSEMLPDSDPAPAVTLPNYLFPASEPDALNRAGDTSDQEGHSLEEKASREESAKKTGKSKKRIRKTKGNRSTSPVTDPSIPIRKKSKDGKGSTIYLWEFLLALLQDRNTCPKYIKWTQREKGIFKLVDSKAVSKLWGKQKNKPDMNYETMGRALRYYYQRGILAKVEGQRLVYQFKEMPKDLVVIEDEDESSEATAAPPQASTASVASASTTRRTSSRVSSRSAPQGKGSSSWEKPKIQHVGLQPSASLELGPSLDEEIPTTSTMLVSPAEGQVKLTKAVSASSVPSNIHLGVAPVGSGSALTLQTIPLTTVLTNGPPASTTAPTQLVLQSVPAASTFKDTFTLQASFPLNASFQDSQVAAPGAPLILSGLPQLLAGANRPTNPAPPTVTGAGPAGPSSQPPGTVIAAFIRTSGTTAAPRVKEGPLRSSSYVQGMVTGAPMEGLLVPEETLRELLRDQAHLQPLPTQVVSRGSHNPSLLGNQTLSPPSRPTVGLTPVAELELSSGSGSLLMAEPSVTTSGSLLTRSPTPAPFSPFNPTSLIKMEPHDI
ETV5, sequence (P41161 whole entry): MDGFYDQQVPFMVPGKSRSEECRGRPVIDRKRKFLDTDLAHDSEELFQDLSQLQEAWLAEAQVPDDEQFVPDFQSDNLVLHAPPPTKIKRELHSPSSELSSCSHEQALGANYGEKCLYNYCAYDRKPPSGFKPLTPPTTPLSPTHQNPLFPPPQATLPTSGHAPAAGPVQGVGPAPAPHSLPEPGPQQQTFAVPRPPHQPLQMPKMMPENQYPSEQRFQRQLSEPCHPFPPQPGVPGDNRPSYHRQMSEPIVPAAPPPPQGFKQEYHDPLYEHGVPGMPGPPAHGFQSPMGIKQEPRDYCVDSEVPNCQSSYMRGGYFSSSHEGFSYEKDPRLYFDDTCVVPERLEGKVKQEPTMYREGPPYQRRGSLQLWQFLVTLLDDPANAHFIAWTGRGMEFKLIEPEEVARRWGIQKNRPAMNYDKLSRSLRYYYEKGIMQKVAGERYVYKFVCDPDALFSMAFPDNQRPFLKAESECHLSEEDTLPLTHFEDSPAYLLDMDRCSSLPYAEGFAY
ETV6, sequence (P41212 whole entry): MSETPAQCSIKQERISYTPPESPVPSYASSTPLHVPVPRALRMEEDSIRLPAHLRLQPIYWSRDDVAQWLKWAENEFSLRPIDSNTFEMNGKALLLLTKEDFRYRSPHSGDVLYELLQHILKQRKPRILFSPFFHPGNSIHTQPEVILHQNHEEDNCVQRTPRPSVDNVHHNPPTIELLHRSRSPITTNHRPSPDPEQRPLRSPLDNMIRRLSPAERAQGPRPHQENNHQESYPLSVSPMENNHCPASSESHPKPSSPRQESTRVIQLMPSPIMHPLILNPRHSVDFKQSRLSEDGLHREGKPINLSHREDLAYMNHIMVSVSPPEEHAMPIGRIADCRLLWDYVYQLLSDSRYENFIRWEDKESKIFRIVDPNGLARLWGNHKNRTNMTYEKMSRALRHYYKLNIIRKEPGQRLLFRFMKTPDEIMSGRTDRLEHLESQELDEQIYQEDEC
ETV1, sequence (P50549 whole entry): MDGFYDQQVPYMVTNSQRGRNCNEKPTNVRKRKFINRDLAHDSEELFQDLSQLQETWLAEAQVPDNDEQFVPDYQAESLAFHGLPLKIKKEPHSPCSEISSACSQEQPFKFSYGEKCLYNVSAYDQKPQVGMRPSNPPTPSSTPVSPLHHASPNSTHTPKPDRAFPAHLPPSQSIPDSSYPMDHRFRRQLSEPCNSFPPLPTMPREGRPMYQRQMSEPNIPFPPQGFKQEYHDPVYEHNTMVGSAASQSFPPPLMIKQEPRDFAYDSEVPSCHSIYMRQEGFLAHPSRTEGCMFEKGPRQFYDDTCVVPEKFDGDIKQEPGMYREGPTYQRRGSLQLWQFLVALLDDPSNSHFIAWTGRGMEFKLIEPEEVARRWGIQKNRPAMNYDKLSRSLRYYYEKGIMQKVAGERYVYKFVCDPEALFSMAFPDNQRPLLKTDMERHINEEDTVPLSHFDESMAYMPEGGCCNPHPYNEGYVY

Take CTTGTA: the binding signal with FEV is 1.32 fold enrichment (6-mer frequency, TF over GST control); with ETV5, 1.33 fold enrichment (6-mer frequency, TF over GST control); with HSF1, 1.34 fold enrichment (6-mer frequency, TF over GST control); with SPIC, 1.22 fold enrichment (6-mer frequency, TF over GST control); with ELF4 it was 1.37 fold enrichment (6-mer frequency, TF over GST control); in the assay with ELK4 it was 1.64 fold enrichment (6-mer frequency, TF over GST control). Moreover, the binding signal was 1.41 fold enrichment (6-mer frequency, TF over GST control) in the assay with ETV2; 1.27 fold enrichment (6-mer frequency, TF over GST control) with ELF3; 1.27 fold enrichment (6-mer frequency, TF over GST control) with CRX; 1.41 fold enrichment (6-mer frequency, TF over GST control) in the assay with ETV1; 1.45 fold enrichment (6-mer frequency, TF over GST control) with ERF; 1.26 fold enrichment (6-mer frequency, TF over GST control) with ETV3L. The binding signal with ETS2 was 1.44 fold enrichment (6-mer frequency, TF over GST control); with SPDEF, 1.45 fold enrichment (6-mer frequency, TF over GST control); in the assay with ETV7, 1.17 fold enrichment (6-mer frequency, TF over GST control); in the assay with ELF5, 1.36 fold enrichment (6-mer frequency, TF over GST control); in the assay with ETV3, 1.48 fold enrichment (6-mer frequency, TF over GST control); with ETV6, 1.37 fold enrichment (6-mer frequency, TF over GST control).

Values taken from publication PMC7862700, “An all-to-all approach to the identification of sequence-specific readers for epigenetic DNA modifications on cytosine”.
